In PubChem BioAssay AID504332 (National Center for Advancing Translational Sciences (NCATS), 2011):
Out of some 350,000 compounds screened, about 31,000 (8.9%) were called active. Another 15% or so got no clear call; they are omitted. The list comes from a sample in which actives are over-represented; it also holds similar structures and randomly drawn compounds. A number with no mark means an inactive call. The call rests on the fitted dose curve; in most records, active means well fitted inhibition curve with a large enough effect; inconclusive means small, poorly fitted or top-dose-only effect; inactive means no such curve, though single readings can be large or run the other way.

Target: Histone-lysine N-methyltransferase EHMT2 (Homo sapiens) (UniProt Q96KQ7)
Test: qHTS Assay for Inhibitors of Histone Lysine Methyltransferase G9a; further: nearly all actives have a fitted effect of over 75% in size
Settings: G9a H3K9 monomethylation, AlphaScreen, 2 h; series mostly up to 59 µM; activity, negative = inhibition: at the top concentration
Outline: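 G9a (20 nM) preincubated 15 min RT with compounds, then 500 nM biotinylated H3K9 peptide and 20 uM SAM added; 2 h RT reaction. Monomethyl-H3K9 product detected by AlphaScreen with anti-H3K9me1 antibody, streptavidin donor and anti-rabbit IgG acceptor beads.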
On the % scale 0 is the no-effect control and ±100 the full control effect; potency means the concentration at half of the fitted maximal effect.

Sequence of Histone-lysine N-methyltransferase EHMT2 (Homo sapiens) (Q96KQ7 913-1193 limits assumed): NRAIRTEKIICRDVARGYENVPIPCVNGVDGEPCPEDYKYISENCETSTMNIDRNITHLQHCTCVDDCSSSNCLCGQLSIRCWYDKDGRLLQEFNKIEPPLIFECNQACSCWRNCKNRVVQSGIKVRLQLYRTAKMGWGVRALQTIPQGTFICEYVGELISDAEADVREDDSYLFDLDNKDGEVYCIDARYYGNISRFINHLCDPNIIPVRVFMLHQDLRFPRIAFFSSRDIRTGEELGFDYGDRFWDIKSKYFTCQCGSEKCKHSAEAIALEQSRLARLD

Question: How did the “activity, negative = inhibition” value turn out when `O=C(c1ccc(S(=O)(=O)N2CCCC2)cc1)N1CCN(c2ccccc2F)CC1` was run?
Answer: The value was -24.1% [at 102 µM].

Question: Which “activity, negative = inhibition” value does the source give for `O=C(NCCN1CCN(C(=O)c2cccc([N+](=O)[O-])c2)CC1)C(=O)NCc1ccc(Cl)cc1` here?
Answer: Its value is 1.83% [at 102 µM].

Question: With `Cc1ccc(CNC(=O)Cn2c(=O)ccc3cc(S(=O)(=O)N4CCCC4)ccc32)cc1` as the molecule, how does the “activity, negative = inhibition” value read?
Answer: The value was 16.7%.

Question: `CCNC(=S)N(CCN(CC)CC)Cc1cc2cc3c(cc2[nH]c1=O)OCO3` was tested. Which “activity, negative = inhibition” value did it give?
Answer: The value was 3.61% [at 102 µM].

Question: Which Potency does the source give for `Cn1c(SCC(=O)c2cccs2)nnc1-c1ccco1` here?
Answer: The Potency was 50.1 µM (active).

Question: For `CC(=O)N1CCN(c2ccc(NCc3ccc(C(C)C)cc3)cc2)CC1`, which Potency is on record?
Answer: Its Potency is 14.1 µM (active).

Question: `Cc1ccc(C)c(N2CCN(S(=O)(=O)c3ccc4c(c3)C(C(C)C)C(=O)N4)CC2)c1` (configuration not stated) was tested. Which “activity, negative = inhibition” value did it give?
Answer: The value was -26.4%.

Question: With `Cc1cccc(N2CCN(C(=O)c3cnc(N4CCCC4)nc3C)CC2)c1C` as the molecule, how does the “activity, negative = inhibition” value read?
Answer: Its value is 5.62% [at 12.7 µM].

Question: `CCCC(=O)Nc1nnc(-c2ccccc2)o1` was tested. Which Potency did it give?
Answer: The Potency was 39.8 µM (active).

Question: `O=C(CCCCCn1c(=S)[nH]c2ccsc2c1=O)NC1CCCCC1` was tested. Which Potency did it give?
Answer: Its Potency is 10 µM (active).

Question: `Cn1cc(S(=O)(=O)N2CCCCCC2)cc1C(=O)N1CCN(c2ccc(F)cc2)CC1` was tested. Which “activity, negative = inhibition” value did it give?
Answer: Its value is 8.88%.

Question: How did the “activity, negative = inhibition” value turn out when `COc1cc(OC)cc(C(=O)OCC(=O)Nc2ccc(F)cc2F)c1` was run?
Answer: Its value is -3.36% [at 102 µM].

Question: Which “activity, negative = inhibition” value does the source give for `Nc1nnnn1/N=C/c1cc([N+](=O)[O-])ccc1O` here?
Answer: Its value is -3.14% [at 102 µM].

Question: `C=CCNc1nnc(C)c2ccccc12` was tested. Which “activity, negative = inhibition” value did it give?
Answer: Its value is -0.456% [at 102 µM].

Question: `CCN(Cc1ccccc1)S(=O)(=O)c1ccc2c(c1)CCCN2C(C)=O` was tested. Which “activity, negative = inhibition” value did it give?
Answer: The value was 28.4%.

Question: With `CCCCc1nc2cc(C(=O)NCCc3cnn(C)c3)ccc2o1` as the molecule, how does the activity, negative = inhibition read?
Answer: Its activity, negative = inhibition is 6.57% [at 102 µM].

Question: `O=C1CC(c2ccccc2)CC(O)=C1C=NCCN1CCOCC1` (configuration not stated) was tested. Which Potency did it give?
Answer: The Potency was 12.6 µM (active).

Question: How did the “activity, negative = inhibition” value turn out when `CCS(=O)(=O)C1=NSC2=NC(=O)/C(=C\c3cc(C)n(-c4cccc(OC)c4)c3C)C(=N)N21` was run?
Answer: The value was 8.92%.

Question: Which “activity, negative = inhibition” value does the source give for `CCC(NC(=O)c1cc(COc2ccc(F)c(F)c2)on1)c1ccncc1` (configuration not stated) here?
Answer: Its value is 13.4% [at 12.7 µM].

Question: `COC(=O)c1c(NC(=O)COc2ccc(Cl)cc2Cl)sc2c1CC(C)(C)NC2(C)C` was tested. Which Potency did it give?
Answer: The Potency was 31.6 µM (active).

Question: How did the Potency turn out when `CCN1CCN(C(c2cccnc2)c2cc(Cl)c3cccnc3c2O)CC1` (configuration not stated) was run?
Answer: Its Potency is 1.12 µM (active).

Question: `COc1cc2nc(NCC(C)c3ccccc3)n3nc(-c4ccccc4)nc3c2cc1OC` (configuration not stated) was tested. Which “activity, negative = inhibition” value did it give?
Answer: Its value is -20.5%.

Question: `CCOC(=O)c1ccccc1NC(=O)CCc1c(C)nc2c(c1C)c(=O)n(C)c(=O)n2C` was tested. Which “activity, negative = inhibition” value did it give?
Answer: The value was 4.26%.

Question: Which “activity, negative = inhibition” value does the source give for `COc1ccc(NC(=O)c2sc3nc(-c4cc5cccc(OC)c5oc4=O)[nH]c(=O)c3c2C)cc1` here?
Answer: The value was -3.24%.

Question: With `CCCCn1c(SCC(=O)N2CCCC2=O)nc2cc(S(N)(=O)=O)ccc21` as the molecule, how does the “activity, negative = inhibition” value read?
Answer: The value was 76.1% [at 2.33 µM].

Question: How did the Potency turn out when `COC(=O)c1nc(NC(=O)c2ccc(F)cc2)n[nH]1` was run?
Answer: Its Potency is 35.5 µM (active).

Question: Which activity, negative = inhibition does the source give for `CCCCn1c(N)c(N(Cc2ccccc2OC)C(=O)COc2cc(C)ccc2Cl)c(=O)[nH]c1=O` here?
Answer: Its activity, negative = inhibition is -35.7% [at 102 µM].

Question: For `Cn1c(=O)c2sccc2n(Cc2ccc(Br)cc2)c1=O`, which “activity, negative = inhibition” value is on record?
Answer: Its value is 4.98% [at 2.33 µM].

Question: With `Cc1ccc(S(=O)(=O)NCCC(=O)NC2CCN(Cc3ccccc3)CC2)cc1` as the molecule, how does the “activity, negative = inhibition” value read?
Answer: Its value is 14.9%.

Question: Which “activity, negative = inhibition” value does the source give for `Cc1cccc(OCCC(=O)OCc2csc(CC(=O)Nc3ccccc3C)n2)c1` here?
Answer: Its value is -6.68% [at 12.7 µM].

Question: For `Cc1ccc(S(=O)(=O)N2CCOCC2)cc1C(=O)NCc1ccc(F)cc1`, which “activity, negative = inhibition” value is on record?
Answer: Its value is -8.42%.

Question: `CCOc1cc(C)c(S(=O)(=O)NCc2ccccn2)cc1C` was tested. Which “activity, negative = inhibition” value did it give?
Answer: Its value is 15.8% [at 102 µM].

Question: How did the “activity, negative = inhibition” value turn out when `Cc1c(C(=O)NNC(=O)c2ccncc2)oc2ccccc12` was run?
Answer: Its value is 1.49% [at 12.7 µM].

Question: How did the Potency turn out when `N#Cc1ccccc1CN1C(=O)S/C(=C/c2cccn2-c2cccc(C(=O)O)c2)C1=O` was run?
Answer: The Potency was 44.7 µM (active).

Question: Which “activity, negative = inhibition” value does the source give for `COCCNc1cc(NCCOC)c([N+](=O)[O-])cc1[N+](=O)[O-]` here?
Answer: The value was -5.08%.

Question: `Cn1c(=O)n(C)c2cc(C(=O)Nc3ccc4c(c3)OCO4)ccc21` was tested. Which “activity, negative = inhibition” value did it give?
Answer: The value was -4.52% [at 102 µM].

Question: How did the “activity, negative = inhibition” value turn out when `CC1Cc2ccccc2N1CC(=O)Nc1ccc(S(N)(=O)=O)cc1` (configuration not stated) was run?
Answer: The value was -108%.

Question: For `S=C(Nc1ccc(Br)cc1Cl)NC1CCN(Cc2ccccc2)CC1`, which “activity, negative = inhibition” value is on record?
Answer: Its value is 1.73% [at 102 µM].

Question: Which “activity, negative = inhibition” value does the source give for `Cc1ccccc1CSCCNC(=O)C1CCN(S(=O)(=O)Cc2ccccc2)CC1` here?
Answer: The value was -6.76%.

Question: For `O=C(Nc1ccccc1F)C(c1ccccc1)N1Cc2ccccc2C1=O` (configuration not stated), which “activity, negative = inhibition” value is on record?
Answer: Its value is -1.89%.

Question: With `COc1ccccc1NC(=O)C1=C(C)Nc2ncnn2C1c1sccc1C` (configuration not stated) as the molecule, how does the “activity, negative = inhibition” value read?
Answer: Its value is -1.85%.

Question: For `CC(=O)c1cccc(OCc2cc(C(=O)NC(C)Cc3cccnc3)no2)c1` (configuration not stated), which activity, negative = inhibition is on record?
Answer: Its activity, negative = inhibition is 10.3% [at 102 µM].

Question: With `COc1ccccc1NC(=O)CCC(=O)OC(C)C(=O)c1ccccc1` (configuration not stated) as the molecule, how does the “activity, negative = inhibition” value read?
Answer: Its value is -6.17% [at 102 µM].

Question: Which Potency does the source give for `CCOc1cc(/C=C(\C#N)c2nc(-c3cccs3)c(NC(C)=O)s2)ccc1O` here?
Answer: Its Potency is “inactive”.

Question: With `Cc1ccc(C)c(CN2C(=O)c3ccccc3S(=O)c3ccc(C(=O)N4CCOCC4)cc32)c1` (configuration not stated) as the molecule, how does the “activity, negative = inhibition” value read?
Answer: Its value is -38.9%.

Question: Which “activity, negative = inhibition” value does the source give for `O=C(NCc1ccccc1Cl)C(=O)NCC1CCCN1S(=O)(=O)c1cccs1` (configuration not stated) here?
Answer: The value was 1.3% [at 102 µM].

Question: For `CCn1c(SCC(=O)Nc2nccs2)nnc1-c1ccncc1`, which activity, negative = inhibition is on record?
Answer: The activity, negative = inhibition was -2.99% [at 12.7 µM].
